In PubChem BioAssay (NCI):
Where “and” joins values, the source holds several entries; their conditions need not be identical. Equal entries are not always repeated. The panel holds about 83,000 compounds, 20% with a hit somewhere; the sample as a whole holds those more often.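 Cell lines were cultured in 96-well plates, exposed to a single compound concentration, and assessed for percent growth 48 hours later.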 Calls of active or inactive are those of the source.

These molecules were tested on MDA-MB-468 breast (assay: NCI-60 one-dose screen, 48 h (100 = growth as untreated, 0 = no growth, -100 = all killed)). Conditions: 10 µM unless noted.
Experimental: Growth inhibition of the MDA-MB-468 human Breast tumor cell line is measured as a screen for anti-cancer activity. Cells are grown in 96 well plates and exposed to the test compound for 48 hours. Compounds are tested at a single concentration, which is 10^-5 M for most compounds. The reported endpoint is percent growth (GI% or GIPRCNT), where numbers from 0 - 100% represent growth inhibition, and numbers from -100% - 0 represent cell death. For example, a value of 40 represents 60% growth inhibition. A value of 0 means no net growth occurred over the course of the experiment. A value of -40 indicates 40% of cells at the beginning of the experiment died by the end of the experiment. A value of -100 means all cells are dead at the end of the experiment.
NCI-60 Human Tumor Cell Lines Screen was performed using the standard one-dose NCI protocol, which is described in more detail at https://dtp.cancer.gov/discovery_development/nci-60/default.htm.
Compounds with GIPRCNT values below 10 were considered active. Activity score was based on GIPRCNT using the following formula: […]
Score is 0 for GIPRCNT values of 100 or above, 50 for GIPRCNT values of 0, and 100 for GIPRCNT values of -100.

| SMILES | growth |
| --- | --- |
| COc1ccc(/C=C2\Oc3cc(OCCN4CCC(Cc5ccccc5)CC4)ccc3C2=O)cc1OC | 31% (inactive) |
| Oc1ccc(-c2cnc(-c3ccccc3)[nH]2)c(O)c1 | 109% (inactive) |
| O=C(CNc1nc(-c2cccc([N+](=O)[O-])c2)cs1)Nc1cccc([N+](=O)[O-])c1 | 14.3% (inactive) |
| COc1ccc(-c2csc(N/N=C/c3c(-c4ccc(S(C)(=O)=O)cc4)nc4ccccn34)n2)cc1 | 106% (inactive) |
| C#CCN=C[C@]12CC[C@@H](C(=C)C)[C@@H]1[C@H]1CC[C@@H]3[C@@]4(C)CCC(=O)C(C)(C)[C@@H]4CC[C@@]3(C)[C@]1(C)CC2 | 40.3% (inactive) |
| COc1cc(Nc2c(C#N)cnc3cc(OCCCN4CCN(C)CC4)c(OC)cc23)c(Cl)cc1Cl | 56.2% (inactive) |
| Cc1nc(Nc2ncc(C(=O)Nc3c(C)cccc3Cl)s2)cc(N2CCN(CCO)CC2)n1 | -4.35% (active) and -2.22% (active) |
| O=[N+]([O-])c1cc(Cl)cc(Cl)c1O | 104% (inactive) |
| O=C1CSC(c2cn(-c3ccccc3)nc2-c2ccc(Cl)cc2)N1c1ccccc1 (stereo not given) | 104% (inactive) |
| O=C1c2cc3c(cc2-c2c1c1cc(F)c(F)cc1c(=O)n2C[C@H](O)CO)OCO3 | -57.2% (active) |
| O=C(CCc1nc(-c2cccc(Cl)c2)no1)Nc1ccccn1 | 83.1% (inactive) |
| COc1cccc(-c2nc3sccn3c2-c2ccnc(NCCNS(=O)(=O)c3ccccc3)c2)c1 | 16.2% (inactive) |
| COc1ccc(NC(=O)c2ccc(Nc3ncnc4c3cnn4-c3cccc(F)c3)cc2)cc1 | 100% (inactive) |
| CCOc1ccncc1[N+](=O)[O-] | 104% (inactive) |
| CCCCc1n(Cc2ccc3ccccc3n2)cc[n+]1Cc1ccc2ccccc2n1 | -30% (active) |
| Nc1nc(SCC2(CCl)COC2)c2[nH]cnc2n1 | 108% (inactive) |
| C=CCC(CCC(CC=C)C(=O)OCC)C(=O)OCC (stereo not given) | 108% (inactive) |
| C[C@H]1[C@H](C)CC[C@]2(C(=O)O)CC[C@]3(C)C(=CC[C@@H]4[C@@]5(C)C/C(=C/c6ccco6)C(=O)C(C)(C)[C@@H]5CC[C@]43C)[C@H]12 | -38% [100 µM] (active) |
| COc1ccc(NC(=O)c2ccc(-c3ccccc3)cc2)c(C(N)=O)c1 | 109% (inactive) |
| CC(c1ccccc1)n1ccnc1CO (stereo not given) | 101% (inactive) |

| SMILES | growth |
| --- | --- |
| CC(=O)C1=NN(c2ccc(Cl)cc2)C(=O)CN1C | 102% (inactive) |
| Oc1ccccc1-c1nnc(COc2ccc(Cl)cc2Cl)o1 | 58.7% (inactive) |
| COc1cc(NC2CCC(=O)N2c2ccc(Cl)cc2Cl)cc(OC)c1OC (stereo not given) | 110% (inactive) |
| COc1cc(C=C2C(=O)N(C)C(=O)N(C)C2=O)cc(CN2CCCCC2)c1O | 104% (inactive) |
| CC1=Nc2cnc(Nc3ccc(OCCN4CCCCC4)cc3)nc2Nc2ccccc21 | 63.4% (inactive) |
| COC(=O)/C=C1\S/C(=N\NC(=O)c2cc3ccc2/C=C\c2ccc(cc2)/C=C\3)N(Cc2ccccc2)C1=O | 21.1% (inactive) |
| COc1cc(/C=C/C(=O)c2ccc(NC(=O)CN3CCN(c4cc5c(cc4F)c(=O)c(C(=O)O)cn5C4CC4)CC3)cc2)cc(OC)c1OC | -1.82% (active) |
| COc1cc(-c2nc(-c3ccccc3)[nH]c2-c2ccnc(NCCCNS(=O)(=O)c3ccc(C(F)(F)F)cc3)n2)ccc1Cl | 14% (inactive) and 41.9% (inactive) |
| CCCCNc1ccc(C#N)c(OCCN(CC)CC)c1 | 90.1% (inactive) |
| COC1C(OC(N)=O)C(O)C(Oc2ccc3c(O)c(NC(=O)c4ccc(O)c(CC=C(C)C)c4)c(=O)oc3c2C)OC1(C)C (stereo not given) | 89% (inactive) |
| CC(=O)O[C@@]12CO[C@@H]1C[C@H](O)[C@@]1(C)C(=O)[C@H](O)C3=C(C)[C@@H](OC(=O)[C@H](O)[C@@H](NC(=O)OC(C)(C)C)c4ccccc4)C[C@@](O)([C@@H](OC(=O)c4ccccc4)C12)C3(C)C (stereo not given in full) | 3.09% (active) |
| CC(=O)c1ccc2c(c1)N(CCCN1CCN(CCO)CC1)c1ccccc1S2 | 92.3% (inactive) and -79% (active) |
| COc1cc(-c2cc(-c3ccc(Nc4ccnc5cc(Cl)ccc45)cc3)nc(N3CCOCC3)n2)cc(OC)c1OC | -43.9% (active) |
| CC(=O)OCC(=O)C1CCC=CC1OC(C)=O (stereo not given) | 85.6% (inactive) |
| N#C/C(=C\c1ccc([N+](=O)[O-])s1)c1nc2cc(Br)ccc2s1 | 32.4% (inactive) |
| CCCC(=O)OCC(COC(=O)CCC)OC(=O)CCC | 89% (inactive) |
| COc1ccc(C(=O)/C=C/c2ccc(OCc3ccc(Cl)cc3)c(OC)c2)cc1OC | 50.9% (inactive) |
| COc1ccc(CNS(=O)(=O)/N=C2\NC(=O)NC2=C(Cl)Cl)cc1 | 19.4% (inactive) |
| CCCCCC#CC(=O)O | 108% (inactive) |
| O=C(CCc1nnc2sc(-c3ccc(Cl)cc3Cl)nn12)c1nc2ccccc2[nH]1 | -56.2% (active) |
